# This is part of a sample that, as a whole, favours compounds with a hit. Of some 83,000 tested, about 20% had one in any assay.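 Growth was measured after 48 h exposure to one concentration of compound in 96-well plates. Values under 10 count as active.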 The source made the active and inactive calls.
# Tested on: CAKI-1 renal
# Experiment: NCI-60 one-dose screen, 48 h (100 = growth as untreated, 0 = no growth, -100 = all killed)
# Conditions: 10 µM unless noted
# Method: Growth inhibition of the CAKI-1 human tumor cell line is measured as a screen for anti-cancer activity. Cells are grown in 96 well plates and exposed to the test compound for 48 hours. Compounds are tested at a single concentration, which is 10^-5 M for most compounds. The reported endpoint is percent growth (GI% or GIPRCNT), where numbers from 0 - 100% represent growth inhibition, and numbers from -100% - 0 represent cell death. For example, a value of 40 represents 60% growth inhibition. A value of 0 means no net growth occurred over the course of the experiment. A value of -40 indicates 40% of cells at the beginning of the experiment died by the end of the experiment. A value of -100 means all cells are dead at the end of the experiment.
# NCI-60 Human Tumor Cell Lines Screen was performed using the standard one-dose NCI protocol, which is described in more detail at https://dtp.cancer.gov/discovery_development/nci-60/default.htm.
# Compounds with GIPRCNT values below 10 were considered active. Activity score was based on GIPRCNT using the following formula: […]
# Score is 0 for GIPRCNT values of 100 or above, 50 for GIPRCNT values of 0, and 100 for GIPRCNT values of -100.
row,Structure (SMILES),growth
1,CCCn1cc2c(=O)nc3sc(Cc4ccccc4)c(C)n3c2n1,87.7% (inactive)
2,O=C(/C=C/c1cn(-c2ccccc2)nc1-c1ccc(Cl)cc1)c1ccc(F)cc1,76.5% (inactive)
3,CN(C)CC1CCC(CN(C)C)C1=O (stereo not given),108% (inactive)
4,CCCCNC(=O)CC1=C(C)/C(=C/c2[nH]c(-c3ccc[nH]3)cc2OC)N=C1C,4.74% (active)
5,COc1ccc2c(c1)N(CCO)C1=C(C(=O)OC1)C2c1cccc(F)c1 (stereo not given),31.3% (inactive)
6,CN(/C(N)=N/N=C/c1c2ccccc2cc2ccccc12)C1CCCCC1,46.5% (inactive)
7,O=C(Nc1cccc(-c2ccc(Cl)c(C(F)(F)F)c2)c1)C1CCN(Cc2cccc3cccnc23)CC1,-52.5% (active)
8,COc1ccc2c(c1OC)CO[C@@H]2[C@H]1c2c(cc3c(c2OC)OCO3)CCN1S(=O)(=O)c1cn(C)cn1,31.7% (inactive)
9,N=C(N)c1ccc(-c2ccc(-c3ccc(Cl)cc3Cl)s2)cc1,-67.3% (active)
10,O=C(Nc1nc(-c2ccc(Cl)cc2)nc2c1sc(=S)n2-c1ccccc1)C(F)(F)F,20.2% (inactive)
11,Cc1ccc2c(Cn3cc(CSc4nc5ccccc5o4)nn3)cc(=O)oc2c1,100% (inactive)
12,COc1cc(-c2csc(NC(=O)c3ccc(N4CCOCC4)c(C(F)(F)F)c3)n2)cc(OC)c1OC,36.4% (inactive)
13,O=c1c2cnn(-c3ccccc3)c2n2c(CN3CCOCC3)nnc2n1-c1ccccc1,92.4% (inactive)
14,O=C(/C=C/c1cccs1)Nc1ncc(Cc2ccccc2F)s1,23% (inactive)
15,C#CCNC(=O)[C@H](CC)[C@H]1CC[C@H](C)[C@H]([C@@H](C)[C@H](O)[C@H](C)C(=O)[C@H](CC)C2O[C@]3(C=CC(=O)[C@]4(CC[C@@](C)([C@H]5CC[C@](O)(CC)[C@H](C)O5)O4)O3)[C@H](C)C[C@@H]2C)O1 (stereo not given in full),17.4% (inactive)
16,Nc1ncnc2c1C(c1ccccc1)c1ccc3ccccc3c1O2 (stereo not given),81.1% (inactive)
17,Cc1cc(=O)oc2cc(OCc3nn4c(Nc5nc6ccccc6s5)c(-c5ccccc5)nc4s3)ccc12,79.5% (inactive)
18,COc1ccc(OC)c(Nc2nnc(-c3ccc(O)c(OC)c3)o2)c1,30.4% (inactive)
19,O=C(Nc1cccc2ccccc12)NC1CC1,96.5% (inactive)
20,O=C(Nc1cccc(-c2ccc(N3CCOCC3)nn2)c1)Nc1cccc(C(F)(F)F)c1,87.9% (inactive)

row,Structure (SMILES),growth
1,Nc1nc2ccccc2c2c1S(=O)(=O)c1ccc(Cl)cc1C2=O,19% (inactive)
2,Cc1ccc(-c2nc([P+](c3ccccc3)(c3ccccc3)c3ccccc3)c(S(=O)(=O)c3ccc(C)cc3)o2)cc1,5.62% (active)
3,Nc1cc(C(=O)NC[C@H]2CN(c3ccc(N4CCC(C(=O)O)CC4)cc3)C(=O)O2)ccc1Cl,87.7% (inactive)
4,CCOC(=O)c1c2c(n3cccc(F)c13)C(=O)c1ncccc1C2=O,14.4% (inactive)
5,CCOC(=O)C1=C(c2ccccc2)N=C2SC=C(c3ccc(Cl)cc3)N2C1c1ccc(Br)cc1 (stereo not given),61.3% (inactive)
6,Cc1ccc2c(n1)C(=O)C(Br)=C(CC(C)C)C2=O,92.7% (inactive)
7,Nc1ncnc2c1c(-c1cccc(Cl)c1)nn2CC(=O)N1CCOCC1,91.8% (inactive)
8,Oc1c(Br)cc(Br)c2ccc(Cn3cc(-c4ccc(C(F)(F)F)cc4)nn3)nc12,13.2% (inactive)
9,CCO/C=N/C1=C(C#N)C(c2ccc(Cl)cc2)c2sc3c(F)cccc3c2O1 (stereo not given),41.3% (inactive)
10,CC1CCN(CCOc2ccc(CNc3ccc4nc(CCC5CCCCC5)[nH]c4c3)cc2)CC1,-4.81% (active)
11,COc1ccc(-c2cc(-c3cccnc3)nc3sc4c(=O)[nH]c(-c5ccc(Cl)cc5)nc4c23)cc1OC,86.4% (inactive)
12,O=C(N(c1ccccc1)c1ccccc1)n1cc(I)c2nc(Cl)nc(Cl)c21,39.6% (inactive)
13,O=C1/C(=C/c2cccc(F)c2)CN(C(=O)C(Cl)Cl)C/C1=C\c1cccc(F)c1,-75.6% (active)
14,CCN(CC)CCCCCNc1cc(OC(=O)c2ccc(Cl)cc2)cc2cccnc12,106% (inactive)
15,O=C(/C=C/c1cccc(Cl)c1)c1ccc(Nc2nc(Nc3ccc(F)cc3)nc(Nc3ccc(Cl)cc3)n2)cc1,112% (inactive)
16,COc1ccc(C(=O)/C=C/c2c(C(F)(F)F)nc3ccccn23)cc1OC,-5.18% (active)
17,CCC(=O)Oc1ccc(-c2ccccc2)cc1Br,98.7% (inactive)
18,CN1CCc2nc3sc(C(N)=O)c(N)c3c(-c3cccs3)c2C1,38.8% (inactive)
19,COc1ccc(/C=C/C(=O)c2ccc(Nc3ccnc4cc(Cl)ccc34)cc2)cc1,85.1% (inactive)
20,CCN(CC)CCn1c2ccc(OC)cc2c2sc3cc(OC)ccc3c(=O)c21,48.3% (inactive)
